Each structure is given as a SMILES string. Records with an inconclusive call do not appear. The source made the active and inactive calls. The call rests on the fitted dose curve; in most records, active means well fitted inhibition curve with a large enough effect; inconclusive means small, poorly fitted or top-dose-only effect; inactive means no such curve, though single readings can be large or run the other way.
Potency means the concentration at half of the fitted maximal effect.

A short description of this assay: qHTS assay to identify inhibitors of the type 1 interferon - major histocompatibility complex class I in skeletal muscle: Counter screen cell viability and HiBit confirmation (AID 1347412). Further: nearly all actives have a fitted effect of over 60% in size. The conditions noted are these: iHSKM muscle cells + IFN-b, HiBiT or CellTiter-Glo, 24 h; HiBiT. The method, boiled down: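 Myoblasts (C25cl48, HLA-B HiBiT) seeded in medium without dexamethasone, IFN-b 4 ng/ml added except unstimulated columns; 1 hr later compounds pinned (12-pt 1:3, top 46 uM final). Incubated 24 hrs, lysed 10 min, luminescence measured.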
For orientation: qHTS replaces the single test concentration by a dilution series.
On to `Cc1ccc([N+](=O)[O-])cc1S(=O)(=O)N(C)/N=C/c1cnc2ccc(Br)cn12`, for which the Potency was 0.0497 µM (active).
With `CCN1CCN(Cc2ccc(NC(=O)c3ccc(C)c(/C=C/c4cnc5[nH]ccc5c4OC)c3)cc2C(F)(F)F)CC1`, the Potency was 6.25 µM (active).
Regarding `O=C(/C=C/c1cccc(S(=O)(=O)Nc2ccccc2)c1)NO`, the Potency is 3.13 µM (active).

Source of the values: PubChem BioAssay (NCATS).
